This note sets out measurements from PMC9574860, “Chemical Toolkit for PARK7: Potent, Selective, and High-Throughput” (Journal of Medicinal Chemistry, 2022).

Screen size: about 7,900 compounds; about 400 (5.1%) showed an effect of 50% or more. The list comes from a sample in which strong results are over-represented; it also holds similar structures and randomly drawn compounds.

Parkinson's disease protein 7 (PARK7/DJ1), sequence (Q99497 whole entry, looked up, the tested form may be a part): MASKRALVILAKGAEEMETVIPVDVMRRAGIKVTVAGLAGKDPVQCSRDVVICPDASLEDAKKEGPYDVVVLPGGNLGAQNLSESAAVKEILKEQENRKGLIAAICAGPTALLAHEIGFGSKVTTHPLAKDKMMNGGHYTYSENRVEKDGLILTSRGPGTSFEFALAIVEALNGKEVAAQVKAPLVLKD

The assay concerns the target Parkinson's disease protein 7 (PARK7/DJ1) (human, UniProt Q99497). Kind of assay: primary screen, percent inhibition; read as competition with a fluorescent probe by fluorescence polarization; higher = more effect of the substance. To be noted: 100 µM. The method, boiled down:
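Covalent fragments at 100 μM final were incubated 2 h with 0.2 μM PARK7, then 20 nM probe JYQ-107 added for a further 2 h. Fluorescence polarization read at 480/520 nm; relative FP loss versus reference controls gave remaining enzyme activity.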
For `O=C(CCl)Nc1cccc2cccc(C(=O)O)c12`, the Inhibition % worked out at 11.2%.

For the compound `O=C(Cn1ncc2ccccc21)Nc1cccc(S(=O)(=O)F)c1`, the Inhibition % is 94.6%.

Turning to `N#Cc1cc(F)ccn1`, the Inhibition % is given as 5.03%.

As to `CCC(NC(=O)CCl)c1ccc(Cl)cc1` (centres unmarked), the Inhibition % worked out at 14.1%.

As to `Cc1cn2c(C=C(C#N)c3ccccn3)c(C)nc2s1`, the Inhibition % stood at 13.6%.

For the compound `C=CC(=O)N1CCC(c2cc3ccccc3[nH]2)C1` (centres unmarked), the Inhibition % was 13.2%.

On to `N#Cc1nccnc1SC1CCCC1`, for which the Inhibition % was 6.92%.

As to `Cl.O=C(CCl)Nc1ccc(CN2CCOCC2)cc1`, the Inhibition % amounted to 40.1%.

For the compound `NS(=O)(=O)c1ccc(CCNC(=O)CCl)cc1`, the Inhibition % was found to be 17.2%.

As for `C=CC(=O)Nc1ccc2sncc2c1`, the Inhibition % is given as 97.4%.

On to `CCOC(=O)c1ccc(NC(=O)CCl)cc1`, for which the Inhibition % was 56.5%.

In the case of `CC(c1ccccc1)C1CO1` (centres unmarked), the Inhibition % was -0.54%.

Regarding `CNC(=O)CNS(=O)(=O)C=Cc1ccc(Cl)cc1`, the Inhibition % came out at 0.98%.

Turning to `CCn1nc(C)c(C(=O)CCl)n1`, the Inhibition % is 13.1%.

Consider `CC(NC(=O)Cn1cnc(C#N)n1)c1ccc(F)cc1F` (centres unmarked), for which the Inhibition % worked out at 1.26%.

In the case of `N#CC(=Cc1cc2cc(F)ccc2o1)C(N)=O`, the Inhibition % was found to be 6.05%.

On to `C=CC(=O)N1CCC(C#N)(COC)CC1`, for which the Inhibition % was determined as 5.2%.

Turning to `CC(c1ccsc1)N1CCN(c2ccc(C#N)nc2)CC1` (centres unmarked), the Inhibition % was 7.22%.

In the case of `N#Cc1cccc(NC[C@H]2CCO[C@@H]2c2ccccc2)n1`, the Inhibition % is on record as 3%.

In the case of `C=CC(=O)N1CCC(c2ccco2)CC1`, the Inhibition % was 8.73%.

Take `Cc1ccc(Oc2ccccc2NC(=O)CCl)cc1`: the Inhibition % is recorded as 2.56%.

With `O=C(CCl)Nc1ccc(Br)cc1F`, the Inhibition % is 71.1%.

As for `Cc1ccc(NC(=O)CCl)cc1Br`, the Inhibition % is on record as 75%.

As for `CCn1cc(S(=O)(=O)Oc2cccc(F)c2)nc1C`, the Inhibition % was determined as 3.67%.

Regarding `O=C(CCl)Nc1ccc(F)cc1Cl`, the Inhibition % worked out at 13.8%.

Regarding `O=C(CCl)Nc1ccc(N2CCCC2=O)cc1`, the Inhibition % was found to be 9.28%.

For the compound `Cc1ccc(CN(C)C(=O)CCl)c(C)c1`, the Inhibition % is reported as 65.7%.

As to `O=C(CC1SC(=O)NC1=O)Nc1ccc(Cl)cc1` (centres unmarked), the Inhibition % is given as 95.7%.

`C=CC(=O)Nc1cc(C(F)(F)F)n[nH]1`: the Inhibition % came out at 9.56%.

Turning to `CC(C)(C)C(=O)NCc1ccc(C(=O)CCl)s1`, the Inhibition % is 76.2%.

With `C=CC(=O)N1CCC(CN(C)Cc2scnc2C)C1` (centres unmarked), the Inhibition % was found to be 13.2%.

`Cc1ccc(B2OC(C)(C)C(C)(C)O2)c(C#N)c1`: the Inhibition % came to -0.714%.

`CC(NC(=O)Cn1cnc(C#N)n1)c1ccc(F)cc1` (centres unmarked): the Inhibition % was 4.98%.

Turning to `CC(C)CC(=O)NNS(=O)(=O)c1cccc(S(=O)(=O)F)c1`, the Inhibition % came to 98.2%.

`C=CC(=O)N1CCCC1C` (centres unmarked): the Inhibition % is 7.71%.

Consider `NS(=O)(=O)c1ccc2c(c1)CCN2C(=O)CCl`, for which the Inhibition % turned out to be 83.1%.

Take `Cl.NCCN1C(=O)CSC1=O`: the Inhibition % stood at 75.6%.

In the case of `O=c1c2sccc2nc(S)n1CCCN1CCOCC1`, the Inhibition % is 1.46%.

On to `O=C(c1ccccc1)N1CC(S(=O)(=O)F)C1`, for which the Inhibition % is listed as 35.6%.

As for `Cc1[nH]c2ccccc2c1C(=O)CCl`, the Inhibition % worked out at 6.53%.

As for `O=C1CN=C(S)N1c1ccccc1Cl`, the Inhibition % stood at 5.52%.

With `NC(=O)Cc1ccc(C(=O)CCl)s1`, the Inhibition % worked out at 97.4%.

As for `O=C(c1cccs1)N1CCOC(CS(=O)(=O)F)C1` (centres unmarked), the Inhibition % was found to be 14.7%.

Take `Cc1cc(C)cc(NC(=O)CN2CCSC2=O)c1`: the Inhibition % was determined as 5%.

With `CN1C(=O)C(C#N)=C(N)C12CCCC2`, the Inhibition % was found to be 9%.

With `N#CC(=Cc1cnn(-c2ccccc2)c1)C(=O)O`, the Inhibition % is reported as 10.6%.

Take `CC1(C)OB(c2ccco2)OC1(C)C`: the Inhibition % was 7.09%.

Take `CN1CCOC(CNS(=O)(=O)C=Cc2ccccc2)C1` (centres unmarked): the Inhibition % stood at 6.48%.

`CN(C)S(=O)(=O)c1ccc(NC(=O)CCl)cc1`: the Inhibition % stood at 84.2%.

Consider `CC(=O)NC(C)c1ccc(C(=O)CCl)cc1` (centres unmarked), for which the Inhibition % stood at 38.2%.

For `C=CC(=O)NCC1(C)OCCc2sccc21` (centres unmarked), the Inhibition % is given as 16.4%.

Regarding `CN(C)c1ccc(Cl)cc1NC(=O)CCl`, the Inhibition % is given as 1.39%.

As to `COc1cc(F)ccc1N1CCN(C2CCOC2=O)CC1` (centres unmarked), the Inhibition % came to 7.6%.

Consider `O=C(CCl)Nc1nncs1`, for which the Inhibition % was 4.4%.

`C=CC(=O)NC(CO)C1CCCO1` (centres unmarked): the Inhibition % was 6.87%.

For `CCCc1nnc(NS(=O)(=O)c2ccc(S(=O)(=O)F)cc2)o1`, the Inhibition % is 49.9%.

Consider `COc1ccc(CCNC(=O)n2ccnc2)cc1OC`, for which the Inhibition % came to 10.3%.

As to `Cn1ccc(NS(=O)(=O)C=Cc2ccc(Cl)cc2)n1`, the Inhibition % is on record as 11.2%.

Take `C=CC(=O)N1C2CCC1CC(CC(F)F)C2` (centres unmarked): the Inhibition % is 6.6%.

As for `CCCc1nnc(NS(=O)(=O)c2cccc(S(=O)(=O)F)c2)o1`, the Inhibition % was 98.8%.

Consider `Cc1csc(C(C#N)=Cc2cnn(C)c2)n1`, for which the Inhibition % came out at 11.9%.

Take `O=C(CCl)N1CCCc2ccccc21`: the Inhibition % came out at 69.2%.

As to `C=CC(=O)N1CCc2ccc(C(=O)O)cc2CC1`, the Inhibition % was 4.84%.

`Cc1ccc(C=CS(=O)(=O)Nc2cnn(CCO)c2)cc1`: the Inhibition % came out at 14.7%.

Turning to `NC(=O)CCN(C(=O)CCl)c1ccccc1`, the Inhibition % is 67.4%.
